The term residual activity denotes the signal under treatment as a percentage of the control signal.

Test [1] deals with Homeodomain-interacting protein kinase 3 (Homo sapiens) (UniProt Q9H422). As to conditions: at 10 µM; call rule not given here.
Test [2] deals with T1, Serine/threonine-protein kinase haspin (Homo sapiens) (UniProt Q8TF76).
T1 sequence (whole entry): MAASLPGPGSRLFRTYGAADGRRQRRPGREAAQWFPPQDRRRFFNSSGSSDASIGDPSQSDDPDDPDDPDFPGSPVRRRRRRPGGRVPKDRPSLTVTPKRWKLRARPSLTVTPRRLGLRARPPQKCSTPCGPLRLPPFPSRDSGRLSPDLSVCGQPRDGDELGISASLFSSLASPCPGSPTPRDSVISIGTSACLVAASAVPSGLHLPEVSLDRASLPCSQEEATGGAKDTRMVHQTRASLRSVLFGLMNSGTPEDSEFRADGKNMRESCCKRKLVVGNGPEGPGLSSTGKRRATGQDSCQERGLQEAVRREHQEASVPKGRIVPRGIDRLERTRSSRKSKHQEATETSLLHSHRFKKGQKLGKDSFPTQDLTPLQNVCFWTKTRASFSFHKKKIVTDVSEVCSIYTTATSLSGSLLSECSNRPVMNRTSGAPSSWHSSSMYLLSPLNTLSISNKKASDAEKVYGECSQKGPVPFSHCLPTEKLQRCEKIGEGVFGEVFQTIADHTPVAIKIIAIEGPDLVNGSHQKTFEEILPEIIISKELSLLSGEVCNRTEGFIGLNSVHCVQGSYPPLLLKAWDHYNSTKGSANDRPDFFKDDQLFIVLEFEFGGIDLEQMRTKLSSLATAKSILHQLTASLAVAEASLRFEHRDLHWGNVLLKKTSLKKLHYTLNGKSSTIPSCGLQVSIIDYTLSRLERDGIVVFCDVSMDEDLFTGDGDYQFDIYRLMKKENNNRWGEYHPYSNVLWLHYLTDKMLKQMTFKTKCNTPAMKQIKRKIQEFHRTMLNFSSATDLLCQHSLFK
The conditions noted are these: at 1 µM.

For test [3], the target named is T1, Serine/threonine-protein kinase haspin (Homo sapiens). As to conditions: at 10 µM.
The target of test [4] is Tyrosine-protein kinase HCK (Homo sapiens) (UniProt P08631). The conditions noted are these: at 1 µM.
Tyrosine-protein kinase HCK (Homo sapiens), sequence (P08631 2-526 limits assumed): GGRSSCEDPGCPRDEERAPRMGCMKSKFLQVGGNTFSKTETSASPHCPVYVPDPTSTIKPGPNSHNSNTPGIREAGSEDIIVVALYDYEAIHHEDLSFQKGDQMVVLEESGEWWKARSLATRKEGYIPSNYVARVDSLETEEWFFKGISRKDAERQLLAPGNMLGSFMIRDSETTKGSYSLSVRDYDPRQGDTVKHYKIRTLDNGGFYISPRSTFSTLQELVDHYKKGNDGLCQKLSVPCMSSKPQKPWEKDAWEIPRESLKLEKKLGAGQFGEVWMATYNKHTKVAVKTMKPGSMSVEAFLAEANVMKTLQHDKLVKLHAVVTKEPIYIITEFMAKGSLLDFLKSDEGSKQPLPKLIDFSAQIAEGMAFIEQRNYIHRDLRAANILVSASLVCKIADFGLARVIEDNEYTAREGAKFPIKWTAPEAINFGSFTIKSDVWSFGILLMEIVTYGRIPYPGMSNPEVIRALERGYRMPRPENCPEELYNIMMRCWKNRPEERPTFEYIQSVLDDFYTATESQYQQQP
Test [5] has the same target. As to conditions: at 10 µM.
Test [6] shares this target. As to conditions: at 1 µM. The source holds these as a separate data set.
The target is the same in test [7]. As to conditions: at 10 µM. The source holds these as a separate data set.
In test [8] the target is Insulin-like growth factor 1 receptor (Homo sapiens) (UniProt P08069). The conditions noted are these: at 1 µM.
Insulin-like growth factor 1 receptor (Homo sapiens), sequence (P08069 31-736 limits assumed): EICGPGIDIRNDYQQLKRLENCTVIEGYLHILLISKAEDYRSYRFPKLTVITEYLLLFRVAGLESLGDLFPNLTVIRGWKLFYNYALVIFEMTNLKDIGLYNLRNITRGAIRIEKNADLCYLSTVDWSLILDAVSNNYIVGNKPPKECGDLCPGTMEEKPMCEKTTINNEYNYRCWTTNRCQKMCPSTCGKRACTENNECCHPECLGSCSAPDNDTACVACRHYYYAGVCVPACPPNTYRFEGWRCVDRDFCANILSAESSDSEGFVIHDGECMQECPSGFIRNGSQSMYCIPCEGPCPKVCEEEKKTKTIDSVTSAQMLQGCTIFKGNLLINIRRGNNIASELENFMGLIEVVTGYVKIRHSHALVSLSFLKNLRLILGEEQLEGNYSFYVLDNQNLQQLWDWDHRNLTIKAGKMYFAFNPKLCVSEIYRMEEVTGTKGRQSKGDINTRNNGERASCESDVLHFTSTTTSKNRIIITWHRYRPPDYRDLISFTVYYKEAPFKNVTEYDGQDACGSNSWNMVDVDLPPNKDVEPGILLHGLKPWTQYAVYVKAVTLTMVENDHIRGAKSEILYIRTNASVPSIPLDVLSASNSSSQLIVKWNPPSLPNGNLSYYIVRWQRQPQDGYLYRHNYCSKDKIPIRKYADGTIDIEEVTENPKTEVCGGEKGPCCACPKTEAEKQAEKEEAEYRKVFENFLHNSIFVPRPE
Insulin-like growth factor 1 receptor (Homo sapiens), sequence (P08069 741-1367 limits assumed): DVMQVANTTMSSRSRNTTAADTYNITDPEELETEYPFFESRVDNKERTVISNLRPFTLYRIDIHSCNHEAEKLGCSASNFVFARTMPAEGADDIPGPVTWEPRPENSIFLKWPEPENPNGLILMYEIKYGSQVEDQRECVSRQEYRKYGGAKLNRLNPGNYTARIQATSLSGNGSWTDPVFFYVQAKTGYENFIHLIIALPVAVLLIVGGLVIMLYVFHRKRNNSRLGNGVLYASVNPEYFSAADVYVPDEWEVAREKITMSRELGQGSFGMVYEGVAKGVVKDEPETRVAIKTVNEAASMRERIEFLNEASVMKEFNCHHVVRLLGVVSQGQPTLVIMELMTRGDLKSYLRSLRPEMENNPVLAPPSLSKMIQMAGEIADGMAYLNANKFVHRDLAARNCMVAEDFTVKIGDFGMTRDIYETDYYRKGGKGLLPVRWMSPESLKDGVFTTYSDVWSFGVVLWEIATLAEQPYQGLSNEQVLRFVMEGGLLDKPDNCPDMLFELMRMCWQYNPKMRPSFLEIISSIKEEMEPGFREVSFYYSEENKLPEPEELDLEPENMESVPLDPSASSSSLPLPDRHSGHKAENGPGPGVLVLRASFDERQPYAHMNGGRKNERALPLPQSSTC
Test [9] shares this target. As to conditions: at 10 µM.
Test [10] deals with T2, Protein kinase C zeta type (Homo sapiens) (UniProt Q05513).
T2 sequence (whole entry): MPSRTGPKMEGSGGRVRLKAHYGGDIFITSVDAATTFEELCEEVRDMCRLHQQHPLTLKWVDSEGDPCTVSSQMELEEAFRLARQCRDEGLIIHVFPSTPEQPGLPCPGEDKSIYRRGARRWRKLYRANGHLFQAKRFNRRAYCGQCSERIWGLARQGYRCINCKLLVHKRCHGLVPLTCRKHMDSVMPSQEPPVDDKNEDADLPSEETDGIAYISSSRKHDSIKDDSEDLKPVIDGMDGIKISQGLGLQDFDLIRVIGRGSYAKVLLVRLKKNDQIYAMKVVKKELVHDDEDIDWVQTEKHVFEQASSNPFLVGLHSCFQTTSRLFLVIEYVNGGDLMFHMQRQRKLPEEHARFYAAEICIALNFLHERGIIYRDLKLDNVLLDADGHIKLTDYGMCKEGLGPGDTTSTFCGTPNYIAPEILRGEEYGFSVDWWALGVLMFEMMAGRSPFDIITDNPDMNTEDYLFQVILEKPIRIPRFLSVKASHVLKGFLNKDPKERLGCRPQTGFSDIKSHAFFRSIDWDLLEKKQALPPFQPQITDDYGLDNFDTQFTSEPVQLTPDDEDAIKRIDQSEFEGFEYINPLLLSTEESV
As to conditions: at 10 µM.

Test [11] has as its target Protein kinase C eta type (Homo sapiens) (UniProt P24723). The conditions noted are these: at 1 µM.
For test [12] the target is unchanged. As to conditions: at 10 µM.
Test [13] concerns the target Protein kinase C theta type (Homo sapiens) (UniProt Q04759). The conditions noted are these: at 1 µM.
The target is the same in test [14]. The conditions noted are these: at 10 µM.
Test [15] addresses T3, Protein kinase C iota type (Homo sapiens) (UniProt P41743).
T3 sequence (whole entry): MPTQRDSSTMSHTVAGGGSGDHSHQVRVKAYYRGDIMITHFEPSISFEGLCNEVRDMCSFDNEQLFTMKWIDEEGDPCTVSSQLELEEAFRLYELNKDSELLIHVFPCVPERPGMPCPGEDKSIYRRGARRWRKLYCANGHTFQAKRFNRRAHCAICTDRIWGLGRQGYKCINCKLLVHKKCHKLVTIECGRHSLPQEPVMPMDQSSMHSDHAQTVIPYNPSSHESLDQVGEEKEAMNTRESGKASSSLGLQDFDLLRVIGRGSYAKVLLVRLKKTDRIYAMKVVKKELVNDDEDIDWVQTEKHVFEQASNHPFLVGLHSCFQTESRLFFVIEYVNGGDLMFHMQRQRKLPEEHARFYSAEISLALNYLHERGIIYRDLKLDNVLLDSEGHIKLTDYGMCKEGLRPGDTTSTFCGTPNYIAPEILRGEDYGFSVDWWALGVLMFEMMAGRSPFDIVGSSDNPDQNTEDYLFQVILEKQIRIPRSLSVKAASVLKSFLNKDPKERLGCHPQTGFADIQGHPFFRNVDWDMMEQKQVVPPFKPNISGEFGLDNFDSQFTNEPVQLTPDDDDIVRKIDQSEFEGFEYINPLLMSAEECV
The conditions noted are these: at 1 µM.

The target in test [16] is T3, Protein kinase C iota type (Homo sapiens). The conditions noted are these: at 10 µM.
Test [17] addresses T4, Serine/threonine-protein kinase D1 (Homo sapiens) (UniProt Q15139).
T4 sequence (whole entry): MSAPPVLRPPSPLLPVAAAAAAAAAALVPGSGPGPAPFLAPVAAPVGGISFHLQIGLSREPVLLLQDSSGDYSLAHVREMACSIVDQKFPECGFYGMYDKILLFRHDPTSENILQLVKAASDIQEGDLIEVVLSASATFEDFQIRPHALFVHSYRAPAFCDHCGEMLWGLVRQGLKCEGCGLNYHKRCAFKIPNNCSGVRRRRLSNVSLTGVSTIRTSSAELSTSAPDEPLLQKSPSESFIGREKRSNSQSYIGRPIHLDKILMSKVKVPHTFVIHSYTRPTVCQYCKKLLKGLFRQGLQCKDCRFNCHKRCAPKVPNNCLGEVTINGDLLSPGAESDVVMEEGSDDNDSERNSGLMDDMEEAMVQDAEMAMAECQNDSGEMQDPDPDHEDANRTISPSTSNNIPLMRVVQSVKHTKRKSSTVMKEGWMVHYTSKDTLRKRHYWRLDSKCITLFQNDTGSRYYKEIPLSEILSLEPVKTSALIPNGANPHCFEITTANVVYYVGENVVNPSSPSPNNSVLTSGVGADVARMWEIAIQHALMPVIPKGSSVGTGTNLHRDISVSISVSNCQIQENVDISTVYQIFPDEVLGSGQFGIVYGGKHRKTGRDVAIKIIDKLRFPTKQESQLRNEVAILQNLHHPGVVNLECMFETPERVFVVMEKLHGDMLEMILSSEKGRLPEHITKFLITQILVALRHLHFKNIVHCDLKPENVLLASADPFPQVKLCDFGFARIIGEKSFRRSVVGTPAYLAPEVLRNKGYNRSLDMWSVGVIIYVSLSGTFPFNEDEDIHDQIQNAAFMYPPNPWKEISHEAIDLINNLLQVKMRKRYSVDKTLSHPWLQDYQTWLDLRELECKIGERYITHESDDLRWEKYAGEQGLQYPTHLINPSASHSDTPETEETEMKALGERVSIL
The conditions noted are these: at 1 µM.

For test [18], the target named is T4, Serine/threonine-protein kinase D1 (Homo sapiens). As to conditions: at 10 µM.
Test [19] concerns the target T5, Serine/threonine-protein kinase D2 (Homo sapiens) (UniProt Q9BZL6).
T5 sequence (whole entry): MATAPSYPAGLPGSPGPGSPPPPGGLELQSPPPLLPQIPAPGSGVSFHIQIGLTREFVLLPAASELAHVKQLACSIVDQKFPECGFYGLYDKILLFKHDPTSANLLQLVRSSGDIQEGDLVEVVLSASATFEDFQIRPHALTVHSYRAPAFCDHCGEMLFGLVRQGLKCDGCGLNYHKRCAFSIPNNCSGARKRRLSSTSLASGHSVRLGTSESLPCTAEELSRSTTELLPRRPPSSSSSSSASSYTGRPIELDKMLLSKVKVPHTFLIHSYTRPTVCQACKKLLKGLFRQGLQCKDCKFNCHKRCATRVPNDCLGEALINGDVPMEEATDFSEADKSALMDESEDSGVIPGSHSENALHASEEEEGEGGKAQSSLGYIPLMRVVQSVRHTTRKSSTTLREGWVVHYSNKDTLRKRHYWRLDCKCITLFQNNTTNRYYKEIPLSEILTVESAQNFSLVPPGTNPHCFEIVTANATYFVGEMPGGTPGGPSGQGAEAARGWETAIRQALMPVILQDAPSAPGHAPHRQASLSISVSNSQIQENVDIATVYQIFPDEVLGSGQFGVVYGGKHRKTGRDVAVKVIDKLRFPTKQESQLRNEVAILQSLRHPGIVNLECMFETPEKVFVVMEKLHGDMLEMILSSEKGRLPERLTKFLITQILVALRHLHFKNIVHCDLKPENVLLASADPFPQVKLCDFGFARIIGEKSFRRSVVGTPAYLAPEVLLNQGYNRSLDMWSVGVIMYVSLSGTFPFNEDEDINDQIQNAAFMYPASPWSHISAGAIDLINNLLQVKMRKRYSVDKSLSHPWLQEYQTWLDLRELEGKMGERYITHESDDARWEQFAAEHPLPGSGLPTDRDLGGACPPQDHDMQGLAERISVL
The conditions noted are these: at 1 µM.

Test [20] has as its target T5, Serine/threonine-protein kinase D2 (Homo sapiens). As to conditions: at 10 µM.

Homeodomain-interacting protein kinase 3 (Homo sapiens), sequence (Q9H422 whole entry, looked up): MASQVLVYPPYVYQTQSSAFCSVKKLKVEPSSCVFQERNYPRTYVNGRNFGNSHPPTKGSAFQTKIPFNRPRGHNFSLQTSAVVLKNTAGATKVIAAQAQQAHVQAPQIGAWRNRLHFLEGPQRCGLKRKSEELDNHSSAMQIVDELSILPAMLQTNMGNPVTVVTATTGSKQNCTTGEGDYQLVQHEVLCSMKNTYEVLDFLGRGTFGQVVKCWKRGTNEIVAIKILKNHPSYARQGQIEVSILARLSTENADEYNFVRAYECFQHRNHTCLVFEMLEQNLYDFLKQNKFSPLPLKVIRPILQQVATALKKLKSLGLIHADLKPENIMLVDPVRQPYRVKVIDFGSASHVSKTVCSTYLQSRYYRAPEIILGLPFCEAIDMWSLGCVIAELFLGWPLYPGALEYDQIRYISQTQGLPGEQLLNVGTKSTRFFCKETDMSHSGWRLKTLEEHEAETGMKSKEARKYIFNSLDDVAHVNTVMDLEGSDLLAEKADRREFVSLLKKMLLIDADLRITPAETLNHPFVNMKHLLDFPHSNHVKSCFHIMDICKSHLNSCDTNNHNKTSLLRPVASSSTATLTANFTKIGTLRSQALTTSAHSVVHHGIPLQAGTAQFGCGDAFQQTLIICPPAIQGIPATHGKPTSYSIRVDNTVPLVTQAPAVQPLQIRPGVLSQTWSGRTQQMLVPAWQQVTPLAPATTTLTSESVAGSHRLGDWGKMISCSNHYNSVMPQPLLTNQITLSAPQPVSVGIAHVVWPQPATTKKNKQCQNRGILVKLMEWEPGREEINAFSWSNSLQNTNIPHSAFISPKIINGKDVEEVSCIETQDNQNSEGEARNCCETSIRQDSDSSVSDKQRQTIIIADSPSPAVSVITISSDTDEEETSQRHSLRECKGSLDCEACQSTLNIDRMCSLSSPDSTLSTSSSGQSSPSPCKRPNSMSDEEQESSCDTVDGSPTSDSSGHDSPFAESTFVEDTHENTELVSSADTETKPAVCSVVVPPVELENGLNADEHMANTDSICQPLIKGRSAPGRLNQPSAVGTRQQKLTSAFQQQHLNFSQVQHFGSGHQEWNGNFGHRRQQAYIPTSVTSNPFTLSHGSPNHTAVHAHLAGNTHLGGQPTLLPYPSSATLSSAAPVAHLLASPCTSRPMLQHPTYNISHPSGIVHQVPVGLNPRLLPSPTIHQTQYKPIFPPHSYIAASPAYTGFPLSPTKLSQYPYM
Protein kinase C eta type (Homo sapiens), sequence (P24723 whole entry): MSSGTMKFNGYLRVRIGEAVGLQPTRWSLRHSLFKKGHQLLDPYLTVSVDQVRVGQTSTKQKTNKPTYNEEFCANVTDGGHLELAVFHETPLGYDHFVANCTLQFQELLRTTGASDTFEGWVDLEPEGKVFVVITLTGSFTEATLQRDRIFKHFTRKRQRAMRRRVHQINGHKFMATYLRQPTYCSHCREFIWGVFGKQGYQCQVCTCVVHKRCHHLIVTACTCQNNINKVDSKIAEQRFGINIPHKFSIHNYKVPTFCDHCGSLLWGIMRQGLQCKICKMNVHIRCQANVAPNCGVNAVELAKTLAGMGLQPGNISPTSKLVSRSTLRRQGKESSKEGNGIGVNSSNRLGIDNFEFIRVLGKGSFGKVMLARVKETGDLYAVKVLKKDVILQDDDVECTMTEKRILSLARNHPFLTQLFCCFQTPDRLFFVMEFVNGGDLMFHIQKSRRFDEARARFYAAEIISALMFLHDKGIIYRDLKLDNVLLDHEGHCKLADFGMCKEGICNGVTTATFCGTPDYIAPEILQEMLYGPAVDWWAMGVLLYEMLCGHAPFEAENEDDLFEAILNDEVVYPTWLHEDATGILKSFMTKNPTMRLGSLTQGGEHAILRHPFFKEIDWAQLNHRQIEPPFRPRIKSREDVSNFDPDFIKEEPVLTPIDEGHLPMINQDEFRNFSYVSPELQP
Protein kinase C theta type (Homo sapiens), sequence (Q04759 whole entry, looked up): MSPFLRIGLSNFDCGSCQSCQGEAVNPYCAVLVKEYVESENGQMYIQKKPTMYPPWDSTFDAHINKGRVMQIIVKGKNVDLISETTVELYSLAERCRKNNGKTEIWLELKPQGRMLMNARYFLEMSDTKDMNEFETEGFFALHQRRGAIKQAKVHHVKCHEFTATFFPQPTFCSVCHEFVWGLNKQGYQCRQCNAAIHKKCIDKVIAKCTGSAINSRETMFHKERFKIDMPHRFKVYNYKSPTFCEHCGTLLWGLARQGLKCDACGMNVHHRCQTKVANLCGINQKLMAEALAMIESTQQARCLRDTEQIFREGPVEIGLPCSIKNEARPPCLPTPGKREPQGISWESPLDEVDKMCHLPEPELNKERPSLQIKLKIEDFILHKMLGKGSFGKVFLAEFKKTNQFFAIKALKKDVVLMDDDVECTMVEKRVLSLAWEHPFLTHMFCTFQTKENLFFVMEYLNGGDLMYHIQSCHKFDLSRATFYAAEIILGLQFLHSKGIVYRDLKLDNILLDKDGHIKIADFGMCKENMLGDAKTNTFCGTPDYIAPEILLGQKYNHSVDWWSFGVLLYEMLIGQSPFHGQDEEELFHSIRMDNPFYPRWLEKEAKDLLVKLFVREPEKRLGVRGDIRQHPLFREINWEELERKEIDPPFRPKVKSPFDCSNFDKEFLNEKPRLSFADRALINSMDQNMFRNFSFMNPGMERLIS

Take `Cn1cnc2cc3c(Nc4cccc(Br)c4)ncnc3cc21`: the residual activity in [1] was 95%; in test [2] it was 108%; in test [3], 59%; in [4], 52%; in test [5], 21%; in test [6], 51%. The residual activity stood at 25% in test [7]; 145% in [8]; 103% in test [9]; 101% in test [10]; 93% in test [11]; 91% in [12]. The residual activity is 99% in [13]; 100% in test [14]; 103% (inactive) in test [15]; 76% in test [16]; 94% in test [17]; 82% in test [18]. The results for the residual activity in [19] and in [20] were 97% and 116%, respectively.
For `Cc1ccc(NC2=CC(=O)c3sc(C)nc3C2=O)cc1`, the residual activity in test [1] worked out at 97%; in test [2] it was 105%; in [3], 116%; in test [4], 85%; in test [5], 74%; in test [6], 103%. Further, the residual activity in test [7] turned out to be 99%; in test [8], 75%; in test [9] it was 116%; in test [10] it was 102%; in test [11], 83%; in [12] it was 86%. Besides, the residual activity in test [13] is 88%; in [14], 87%; in [15] it was 106% (inactive); in [16] it was 103%; in [17] it was 76%; in test [18] it was 73%. Moreover, the residual activity in [19] was found to be 105%; in test [20], 85%.
On to `O=C(O)c1ccc2c3c1cccc3c(=O)n1c3ccccc3nc21`, for which the residual activity was found to be 48% in test [1]; 91% in test [2]; 92% in [3]; 102% in [4]; 81% in [5]; 104% in test [6]. In addition, the residual activity came out at 95% in test [7]; 68% in test [8]; 74% in [9]; 95% in [10]; 76% in test [11]; 84% in test [12]. The residual activity in test [13] was 109%; in test [14], 107%; in [15], 105% (inactive); in test [16], 92%; in [17] it was 110%; in test [18] it was 57%. Further, the values for the residual activity in test [19] and in [20] were 101% and 84%, respectively.
`NC(=O)c1ccc2[nH]c(-c3ccc(Oc4ccc(Cl)cc4)cc3)nc2c1`: the residual activity in [1] was determined as 98%; in [2], 89%; in test [3], 96%; in test [4] it was 72%; in [5] it was 60%; in test [6], 96%. For the same molecule, the residual activity in [7] is 89%; in test [8], 140%; in test [9], 98%; in test [10], 100%; in [11], 86%; in [12], 80%. For the same molecule, the residual activity in test [13] is 85%; in [14] it was 105%; in [15] it was 107% (inactive); in test [16], 96%; in [17], 109%; in test [18] it was 79%. Also, the residual activity in [19] amounted to 99%; in test [20] it was 84%.

For the origin of these results see ChEMBL document CHEMBL2218924, “A broad activity screen in support of a chemogenomic map for kinase signalling research and drug discovery” (Biochem J, 2013).
